About 2,000 (36%) of roughly 5,500 compounds were called active. Another 18% or so got no clear call; they are omitted. No stated cut-off is given here; in the data, active means normalized growth mostly below about 0.91 (no sharp cut-off); inconclusive means no clear call, values can overlap the other calls; inactive means mostly above about 0.92. The list shows a part of the results.
Experiment: chemical genetic growth profiling, strain panel (AID 1159580);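 further: tested at 20 µM; growth read once vehicle control cultures reached saturation at 30 °C; 1 = growth at the plate median or of vehicle wells; lower values mean less growth of the strain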
Settings: growth OD

Measured: normalized growth

C=CCc1ccc2c(c1)OCO2
inactive: S. cerevisiae deletion strains, locus YJR043C, strain POL32, hits give low values 1.02 | S. cerevisiae deletion strains, locus YJR066W, strain TOR1, hits give low values 0.928 | S. cerevisiae deletion strains, locus YJR075W, strain HOC1, hits give low values 1.03 | S. cerevisiae deletion strains, locus YKL009W, strain mrt4, hits give low values 0.979 | S. cerevisiae deletion strains, locus YKL068W, hits give low values 0.987 | S. cerevisiae deletion strains, locus YKL085W, strain MDH1 (second series), hits give low values 1.01 | S. cerevisiae deletion strains, locus YKL085W, strain MDH1, hits give low values 1.01 | S. cerevisiae deletion strains, locus YKL160W, strain elf1, hits give low values 0.994 | S. cerevisiae deletion strains, locus YKL190W, strain CNB1, hits give low values 1.01 | S. cerevisiae deletion strains, locus YKR001C, strain vps1, hits give low values 0.965 | S. cerevisiae deletion strains, locus YKR026C, strain gcn3, hits give low values 1.03 | S. cerevisiae deletion strains, locus YKR091W, strain srl3, hits give low values 1.02 | S. cerevisiae deletion strains, locus YLL001W, strain dnm1, hits give low values 1.05 | S. cerevisiae deletion strains, locus YLL026W, hits give low values 1.01 | S. cerevisiae deletion strains, locus YLL041C, strain sdh2, hits give low values 1.02 | S. cerevisiae deletion strains, locus YLR027C, strain aat2, hits give low values 1 | S. cerevisiae deletion strains, locus YLR039C, strain RIC1, hits give low values 0.891 | S. cerevisiae deletion strains, locus YLR058C, strain SHM2, hits give low values 1.01 | S. cerevisiae deletion strains, locus YLR102C, strain apc9, hits give low values 0.993 | S. cerevisiae deletion strains, locus YLR113W, strain HOG1, hits give low values 1.03 | S. cerevisiae deletion strains, locus YLR221C, strain rsa3, hits give low values 1.06 | S. cerevisiae deletion strains, locus YLR258W, strain gsy2, hits give low values 1.02 | S. cerevisiae deletion strains, locus YLR262C, strain YPT6 (second series), hits give low values 1.03 | S. cerevisiae deletion strains, locus YLR262C, strain YPT6, hits give low values 0.909 | S. cerevisiae deletion strains, locus YLR268W, strain sec22, hits give low values 0.987 | S. cerevisiae deletion strains, locus YLR320W, strain mms22, hits give low values 1.04 | S. cerevisiae deletion strains, locus YLR330W, strain CHS5, hits give low values 1 | S. cerevisiae deletion strains, locus YLR342W, strain FKS1 (second series), hits give low values 1.01 | S. cerevisiae deletion strains, locus YLR342W, strain FKS1, hits give low values 1.02 | S. cerevisiae deletion strains, locus YLR357W, strain rsc2, hits give low values 1.13 | S. cerevisiae deletion strains, locus YLR370C, strain arc18, hits give low values 1.04 | S. cerevisiae deletion strains, locus YLR371W, strain rom2, hits give low values 0.984 | S. cerevisiae deletion strains, locus YLR384C, strain iki3, hits give low values 1.03 | S. cerevisiae deletion strains, locus YLR418C, strain cdc73, hits give low values 1.01 | S. cerevisiae deletion strains, locus YML016C, strain PPZ1, hits give low values 1.01 | S. cerevisiae deletion strains, locus YML032C, strain rad52, hits give low values 0.996 | S. cerevisiae deletion strains, locus YML120C, strain ndi1, hits give low values 1.05 | S. cerevisiae deletion strains, locus YML124C, strain tub3, hits give low values 0.995 | S. cerevisiae deletion strains, locus YMR058W, strain fet3, hits give low values 1.04 | S. cerevisiae deletion strains, locus YMR078C, strain ctf18, hits give low values 0.985 | S. cerevisiae deletion strains, locus YMR125W, strain sto1, hits give low values 1.08 | S. cerevisiae deletion strains, locus YMR129W, hits give low values 1.03 | S. cerevisiae deletion strains, locus YMR205C, strain PFK2, hits give low values 1 | S. cerevisiae deletion strains, locus YMR223W, strain ubp8, hits give low values 1 | S. cerevisiae deletion strains, locus YMR231W, strain pep5, hits give low values 1.02 | S. cerevisiae deletion strains, locus YMR263W, strain SAP30, hits give low values 1 | S. cerevisiae deletion strains, locus YMR307W, strain GAS1, hits give low values 0.995 | S. cerevisiae deletion strains, locus YNL067W, strain RPL9B, hits give low values 0.998 | S. cerevisiae deletion strains, locus YNL071W, strain lat1, hits give low values 1.03 | S. cerevisiae deletion strains, locus YNL183C, strain NPR1, hits give low values 0.97 | S. cerevisiae deletion strains, locus YNL209W, strain ssb2, hits give low values 1.02 | S. cerevisiae deletion strains, locus YNL233W, strain BNI4, hits give low values 1 | S. cerevisiae deletion strains, locus YNL248C, strain rpa49, hits give low values 1.04 | S. cerevisiae deletion strains, locus YNL250W, strain rad50, hits give low values 1.01 | S. cerevisiae deletion strains, locus YNL271C, strain bni1, hits give low values 0.978 | S. cerevisiae deletion strains, locus YNL298W, strain CLA4, hits give low values 0.995 | S. cerevisiae deletion strains, locus YNL307C, strain MCK1, hits give low values 0.989 | S. cerevisiae deletion strains, locus YNL322C, strain KRE1 (second series), hits give low values 1.02 | S. cerevisiae deletion strains, locus YNR049C, strain mso1, hits give low values 1.02 | S. cerevisiae deletion strains, locus YNR052C, strain pop2, hits give low values 0.997 | S. cerevisiae deletion strains, locus YOL012C, strain htz1 0.985 | S. cerevisiae deletion strains, locus YOL147C, strain pex11, hits give low values 0.987 | S. cerevisiae deletion strains, locus YOR001W, strain rrp6, hits give low values 1 | S. cerevisiae deletion strains, locus YOR061W, strain CKA2, hits give low values 1.01 | S. cerevisiae deletion strains, locus YOR069W, strain VPS5, hits give low values 1.01 | S. cerevisiae deletion strains, locus YOR070C, strain gyp1, hits give low values 1.01 | S. cerevisiae deletion strains, locus YOR080W, strain dia2, hits give low values 1.03 | S. cerevisiae deletion strains, locus YOR083W, strain WHI5, hits give low values 1 | S. cerevisiae deletion strains, locus YOR106W, strain vam3, hits give low values 1.04 | S. cerevisiae deletion strains, locus YOR136W, strain idh2, hits give low values 0.987 | S. cerevisiae deletion strains, locus YOR144C, strain elg1, hits give low values 0.988 | S. cerevisiae deletion strains, locus YOR184W, strain ser1, hits give low values 0.99 | S. cerevisiae deletion strains, locus YOR231W, strain MKK1, hits give low values 0.99 | S. cerevisiae deletion strains, locus YOR265W, strain rbl2, hits give low values 1.01 | S. cerevisiae deletion strains, locus YOR270C, strain vph1, hits give low values 1.07 | S. cerevisiae deletion strains, locus YOR290C, strain snf2, hits give low values 1.07 | S. cerevisiae deletion strains, locus YOR316C, strain cot1, hits give low values 0.99 | S. cerevisiae deletion strains, locus YPL051W, strain arl3, hits give low values 1 | S. cerevisiae deletion strains, locus YPL078C, strain atp4, hits give low values 1.01 | S. cerevisiae deletion strains, locus YPL106C, strain sse1, hits give low values 1.03 | S. cerevisiae deletion strains, locus YPL240C, strain hsp82, hits give low values 1.02 | S. cerevisiae deletion strains, locus YPL256C, strain CLN2, hits give low values 0.966 | S. cerevisiae deletion strains, locus YPR119W, strain clb2, hits give low values 0.982 | S. cerevisiae deletion strains, locus YPR141C, strain kar3, hits give low values 0.976 | S. cerevisiae deletion strains, locus YPR163C, strain tif3, hits give low values 0.989 | S. cerevisiae deletion strains, locus YPR167C, strain met16, hits give low values 0.991 | S. cerevisiae deletion strains, strain wtn01, hits give low values 1.01 | S. cerevisiae strains, strain wild type, hits give low values 1.01

Reference: PubChem BioAssay AID1159580 (chemical genetic matrix, 2015)
